About 480 (0.16%) of roughly 300,000 compounds were called active.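 How the source made its calls: active means inhibition over 29.93%, a cutoff 3 SD above the screen mean, later confirmed by dose response; inconclusive means inhibition over 29.93% but no dose response follow-up; inactive means inhibition at most 29.93% or unconfirmed.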 Not all results are given here. Results with a measured potency or affinity are listed apart.
Test: PhoP-dependent GFP reporter repression – Salmonella Typhimurium, primary screen (AID 1863);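 further: 0% = low Mg2+ inducing control and 100% = high Mg2+ repressing control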
Settings: S. Typhimurium PhoP-regulated promoter GFP reporter, 4 h; at 50 µM; active compounds read high

inhibition, inactive:
Nc1nnc(CC(=O)N/N=C/c2ccccc2OCc2ccccc2F)s1 2.44%, CSCC[C@H](NC(=O)Nc1ccc(S(N)(=O)=O)cc1)C(=O)O -5.86%, COC(=O)[C@H](CCSC)NC(=O)Nc1ccc(C)cc1 -5.05%, COc1cccc(OCc2cc(C(=O)N3CCN(c4ccccc4O)CC3)no2)c1 8.64%, CCCOc1ccc(C(=O)O)cc1 -6.14%, CCOc1ccc(C(=O)C(CCC(CN(C)C)C(=O)c2ccc(OCC)cc2)CN(C)C)cc1 (stereo unspecified) 17.1%, COCCn1c(SCC(=O)N2CCCCC2)nc2c([nH]c3ccccc32)c1=O -1.34%, Cc1ccc(C(=O)N/N=C\c2cc3c(cc2Br)OCO3)cn1 1.38%, O=C(N/N=C/c1cc(Br)ccc1O)c1ccncc1 3.11%, O=C(N/N=C/c1ccc(Cl)cc1Cl)c1ccncc1 3.86%, COc1ccc(C(=O)N/N=C/c2cc(Br)ccc2O)cc1OC -7.66%, O=C(N/N=C/c1cc(Br)c(O)c(Br)c1O)c1cccnc1 -3.91%, O=C(N/N=C/c1cc(Br)c(O)c(Br)c1)c1cccnc1 -1.14%, O=C(N/N=C/c1ccccc1O)c1ccncc1 -5.2%, O=C(N/N=C/c1ccc(O)c([N+](=O)[O-])c1)c1ccncc1 -0.43%, Cc1nc2c3ccccc3nc(SCC(=O)N3CC(C)CC(C)C3)n2n1 (stereo unspecified) 4.78%, Cc1ccc2oc(=O)c3cnn(CC(=O)N4CCCc5ccccc54)c3c2c1 -8.23%, Cc1cccc(NC(=O)CNC(=O)N2CC(=O)Nc3ccccc32)c1C -2.45%, Cc1cccc(C(=O)Nc2nnc(SCC(=O)NC3CC3)s2)c1 -3.7%, CS(=O)(=O)N1CCc2ccc(NC(=O)C3CCCO3)cc2C1 (stereo unspecified) 4.89%, Cc1ccc(S(=O)(=O)/N=C(/c2ccc(F)cc2)N2CCOCC2)cc1 -3.33%, CCOC(=O)C1CCN(c2ncnc3nc[nH]c23)CC1 0.02%, Cc1ccc(OCCC(=O)OCC(=O)Nc2ccccc2)cc1 1.27%, O=C(N/N=C/c1cccnc1)c1cccc(Cl)c1 -1.41%, O=C(N/N=C/c1cc(Cl)ccc1O)c1ccc(Br)cc1 4.94%, O=C(N/N=C/c1coc2ccc(Cl)cc2c1=O)c1ccc(O)cc1 10.4%, O=C(N/N=C/c1cc([N+](=O)[O-])ccc1O)C1CCCCC1 1.18%, O=C(N/N=C/c1cc([N+](=O)[O-])ccc1O)C1C2CCCCC21 (stereo unspecified) -0.31%, O=C(N/N=C/c1coc2ccc(Cl)cc2c1=O)c1ccncc1 7.37%, CCOc1ccc(CN2CCC(n3nccc3NC(=O)c3ccccc3OC)CC2)cc1 -0.04%, CCCNC(=O)c1ccccc1NS(=O)(=O)c1ccc(OC)c(OC)c1 4.85%, CCc1cc(C(=O)N(CCCOC)c2c(N)n(Cc3ccccc3)c(=O)[nH]c2=O)sc1C -2.51%, CCOC(=O)C(C(=O)OCC)C(C(=O)OCC)N1CCOCC1 (stereo unspecified) 3.26%, CC1(C)NC(=O)N(CC(O)CN2C(=O)CCC2=O)C1=O (stereo unspecified) -6.24%, Cn1c2ccccc2c(=O)c2ccc(C#Cc3ccccn3)cc21 0.47%, COc1ccccc1N1CCN(C(c2ccccc2)c2nnnn2CCc2ccccc2)CC1 (stereo unspecified) 1.99%, Cc1cc(C)n(CCCNC(=O)Cn2nnnc2CN2C[C@@H](C)O[C@@H](C)C2)n1 0.46%, COc1ccccc1NS(=O)(=O)c1ccc(Cl)c(NC(=O)c2sc3cc(Cl)ccc3c2Cl)c1 5.27%, Cc1cc(SCC(=O)N/N=C/c2ccc(O)c(O)c2)c(C)cc1Br -9.61%, Cc1cc(SCC(=O)N/N=C/c2ccc(O)cc2O)c(C)cc1Br -6.96%, CCCCC(c1nnnn1C1CCCC1)N1CCN(C(=O)c2ccco2)CC1 (stereo unspecified) -4.03%, Cc1cc(C(=O)N/N=C/c2cc([N+](=O)[O-])ccc2O)c2ccccc2n1 18.3%, Cc1cc(C(=O)N/N=C/c2cc(Cl)cc([N+](=O)[O-])c2O)c2ccccc2n1 28.8%, O=C(Nc1ccccc1N1CCN(C(=O)c2ccc(Cl)cc2)CC1)c1cccc(F)c1 2.12%, Cc1ccc(S(=O)(=O)N2CCC(C(=O)NCCN3CCOCC3)CC2)cc1C -3.49%, O=C(c1ccc(Cl)cc1)c1ccc(Oc2cc(NN3CCCCC3)c([N+](=O)[O-])cc2[N+](=O)[O-])cc1 6.36%, CCOc1ccc(C2CC(=O)NC2=O)cc1 (stereo unspecified) 3.62%, O=C(NCc1nc(-c2ccc(Cl)cc2)no1)c1ccco1 -1.48%, CN1CCN(C(=O)CCN2C(=O)/C(=C\c3ccc(Cl)cc3)SC2=S)CC1 -5.92%, O=C(O)c1ccc(N2C(=O)CC(N3C(=O)/C(=C/c4ccc(Cl)cc4)SC3=S)C2=O)cc1 (stereo unspecified) 16%, Cc1cccc(C)c1NC(=O)CCCCCC1NC(=O)NC1C (stereo unspecified) 2.4%, Cc1nn(-c2ccccc2)c(N)c1Sc1ccc([N+](=O)[O-])cc1 0.62%, C=CCn1c(=NC(=O)CN2C(=O)CCC2=O)sc2cc(S(N)(=O)=O)ccc21 17%, CC1CCN(Cc2ccc(-c3nnn(CC(=O)Nc4ccccc4Cl)n3)cc2)CC1 -3.86%, COc1ccccc1N1CCN(C(=O)C(C)CS(=O)(=O)c2ccc3c(c2)NC(=O)CS3)CC1 (stereo unspecified) -8.13%, O=[N+]([O-])c1cccc(-c2ccn[nH]2)c1 -3.87%, O=[N+]([O-])c1cc(-c2ccn[nH]2)ccc1Cl -3.78%, Cc1cc(C(C)(C)C)ccc1OCCOCCN1CCCC1 3.82%, CC(C)(C)c1ccc(OCCNCc2ccccc2)cc1 -2.16%, C[N+](C)(CCOc1ccccc1)Cc1ccccc1 (tested in a mixture with another compound) -8.86%, Cc1cc(C(C)(C)C)ccc1OCCN(C)C -7.47%

From PubChem BioAssay AID1863 (Southern Research Specialized Biocontainment Screening …, 2009)
